mIDH1 inhibitor: qHTS for Inhibitors of mutant isocitrate dehydrogenase 1 (IDH1): qHTS; 390,000 compounds, 0.093% hits; IDH1-R132H enzyme, NADPH consumption, diaphorase/resazurin fluorescence; Potency, µM (titrated, usually from 76.6 µM), inactives show at the top dose activity change, negative = inhibition, actives largely listed as inhibitors; Isocitrate dehydrogenase [NADP] cytoplasmic (Homo sapiens), O75874; also: potency is read from the fitted curve at half-maximal effect; % is scaled to controls: 0 for no effect and ±100 for the full control effect; nearly all actives have a fitted effect of over 65% in size
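IDH1-R132H (0.5 ug/mL dispensed) in pH 7.5 Tris buffer was preincubated 30 min with compound, then given a substrate mix of 0.016 mM NADPH and 2 mM alpha-KG for 80 min at room temperature; remaining NADPH was read by diaphorase/resazurin fluorescence.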
ClpP mod: qHTS Assay for Activators of ClpP; 340,000 compounds, 1.9% hits; purified B. subtilis ClpP, FRET peptide cleavage, 20 min; Potency, µM (series often up to 57.5 µM), for inactives: at the top dose activity change, negative = active; ATP-dependent Clp protease proteolytic subunit (Bacillus subtilis (strain 168)), P80244; AID 651965, 2013; active = well fitted falling curve with a large enough effect; inconclusive = small, poorly fitted or top-dose-only effect; inactive = no such curve, though single readings can be large or run the other way; also: potency is read from the fitted curve at half-maximal effect; the source files actives as falling curves though it sought activators and does not explain the sign; nearly all actives have a fitted effect of over 65% in size
Target sequence (P80244 whole entry, looked up): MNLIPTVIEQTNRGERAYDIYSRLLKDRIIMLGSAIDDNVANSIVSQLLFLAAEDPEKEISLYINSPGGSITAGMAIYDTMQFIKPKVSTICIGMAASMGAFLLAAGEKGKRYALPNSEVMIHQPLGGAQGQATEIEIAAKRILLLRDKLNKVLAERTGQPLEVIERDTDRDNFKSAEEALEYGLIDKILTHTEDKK
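ClpP 10 microg/mL final, pH 8 Tris/KCl buffer with BSA, glycerol, Tween-20; compound pinned in; FRET-FV substrate; RT 20 min; Ex320/Em430; ΔFRET vs ADEP 5.8 microM, DMSO, no enzyme.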
S-ASM inh: Inhibitors of Secretory Acid Sphingomyelinase (S-ASM): qHTS; Sphingomyelin phosphodiesterase (Homo sapiens), P17405; placental ASM, HMU-PC fluorogenic substrate, 60 min; Potency, µM (doses to about 57.5 µM), without a hit: at the highest dose activity change, negative = inhibition, most hits filed as inhibitors; 340,000 compounds, 0.006% hits; AID 504937, 2011; also: potency is read from the fitted curve at half-maximal effect
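qHTS format. ASM enzyme prepared from human placenta hydrolyses the fluorogenic substrate HMU-PC0 (9 uM final) over 60 min at 37 °C after a 10 min compound preincubation.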
RGS4 inh: Inhibitors of Regulator of G Protein Signaling (RGS) 4: qHTS | AID 504845, 2011 | Transcreener GDP fluorescence polarization, RGS4-accelerated GTP hydrolysis | Regulator of G-protein signaling 4 (Homo sapiens), P49798 | 390,000 compounds, 0.039% hits | Potency, µM (top dose mostly 114 µM), without a hit: at the top dose activity change, negative = inhibition, most hits filed as inhibitors; also: potency is read from the fitted curve at half-maximal effect; % is scaled to controls: 0 for no effect and ±100 for the full control effect; nearly all actives have a fitted effect of over 75% in size
Target sequence (P49798 whole entry, looked up): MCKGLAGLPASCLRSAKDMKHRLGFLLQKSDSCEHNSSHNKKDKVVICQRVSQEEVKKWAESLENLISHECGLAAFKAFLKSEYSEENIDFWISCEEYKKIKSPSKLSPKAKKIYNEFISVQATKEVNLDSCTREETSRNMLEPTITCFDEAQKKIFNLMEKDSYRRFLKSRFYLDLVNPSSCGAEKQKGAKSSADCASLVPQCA
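MLSMR compounds (23 nl, pin-transferred) preincubated 10 min at room temperature with a 500nM (2x) first reagent, then RGS4 at 900nM (2x) plus Transcreener GDP mix added; fluorescence polarization (620/688 nm) read before and after 90 min at 30 °C.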
LDHA inh: qHTS assay for inhibitors of human lactate dehydrogenase; purified LDHA, NADH/diaphorase-resazurin fluorescence; hits give low values; activity change, % (values are at about 110 or 230 µM); 480,000 compounds, 0.15% hits; in the data active = activity change below about -30%; inconclusive = mostly about -25% to -30%;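 also: plate controls were DMSO wells for no effect and wells without enzyme for full effect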
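LDH5 2 nM; NADH 0.06 mM, pyruvate 0.2 mM; 200 mM Tris pH 7.4, EDTA, Tween-20; 5 min RT. Detection: diaphorase 0.133 mg/mL + resazurin 37 µM, fluorescence ex540/em590 at 0 and 20 min; normalized to enzyme-free and DMSO wells.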
Mito fusion yeast: qHTS Assay for Small Molecule Inhibitors of Mitochondrial Division or Activators of Mitochondrial Fusion. S. cerevisiae fusion-defective mutant growth rescue, CellTiterGlo 48 h. Potency, µM (doses to about 46.1 µM), without a hit: at the top dose growth rescue (activation), most hits filed as activators. 320,000 compounds, 0.23% hits. AID 485298, 2010; also: potency is read from the fitted curve at half-maximal effect; % of control where 0% means no effect; nearly all actives have a fitted effect of over 45% in size
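Luminescent cell viability in 1536-well qHTS format served as the measure of rescued growth in ts fusion-mutant S. cerevisiae cultured on non-fermentable YPEG for 48 hours at 37C.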
The depositor's hits bear a star; i = inactive; ? = inconclusive; nt = no result shown; [ ] = dose if it differs, or a comment. This excerpt belongs to a sample that is enriched for hits. Unless noted, calls follow the shape of the dose curve; as a rule, active = well fitted curve in the direction sought with a large enough effect; inconclusive = small, poorly fitted or top-dose-only effect, or another doubt; inactive = no such curve, though single readings can be large; an effect the other way counts as inactive or inconclusive.

SMILES | mIDH1 inhibitor | ClpP mod | S-ASM inh | RGS4 inh | LDHA inh | Mito fusion yeast
CCC(C)n1nccc1NC(=O)C(C)OC(=O)c1cc2ccccc2[nH]1 (stereo not given) | 2% | 28µM* | -14% | 10% | -4 | -1%
CN1C(=O)c2ccccc2N(C)C1c1ccccc1Cl (stereo not given) | -8% | 1% | i | -38% | -1 | 11%
O=C(Nc1nnc(-c2ccco2)s1)C1CCN(S(=O)(=O)c2ccc(Cl)cc2)CC1 | 3% | ? | 3% | -4% | 2 | 5%
Cc1ccc(Cn2ccc(-c3cnc(-c4ccccc4)s3)n2)cc1 | 3% | -22% | 58% | 4% | -6 | 7%
Nc1c(Cl)cc(Cl)cc1C(=O)OCC(=O)NC1CC1 | 19% | 8.9µM* | i | 12% | 0 | 0%
CC(=O)c1cc(-c2ccccc2)n(CC(=O)N2CCN(C3CCCC3)CC2)c1C | 1% | 32µM* | 3% | -16%[11.4 µM] | 1 | -5%
COCc1cc(C)[nH]c(=O)c1C#N | 8% | 2.8µM* | 9% | -11% | -3 | 0%
CN(c1ccccc1)S(=O)(=O)c1cccc(NC(=O)c2ccc(=O)[nH]n2)c1 | 2% | 25µM* | -1% | -6% | -8 | nt
Cc1ccc2nc(NC(=O)c3cc(-c4ccco4)nc4ccccc34)sc2c1 | 0% | 18µM* | 12% | 10% | -5 | -6%
Oc1ccccc1CNc1cnc2ccccc2c1 | 4% | 28µM* | 203% | -24% | 6 | -8%
N#Cc1c(N)sc2c1CCN(CCc1ccccc1)C2 | -2% | 22µM* | 196% | 4% | -4 | -1%
O=C(/C=C/c1ccc(Cl)cc1)Nc1ccccc1-c1ccccc1 | nt | nt | nt | nt | 1 | nt
S=C(Nc1ccccc1Cl)NC1CC1 | nt | nt | nt | nt | 0 | nt
COCCN(C(=O)COC(=O)/C=C/c1ccc(SC)cc1)c1c(N)n(Cc2ccccc2)c(=O)[nH]c1=O | -1% | 22µM* | 23% | -15% | -6 | nt
O=C(O)c1csc2ccccc12 | nt | nt | nt | nt | 4 | nt
COC(=O)C1=C(C(=O)OC)N2C=CC=CC2(C)C(C(=O)OC)=C1C(=O)OC (stereo not given) | 7% | 2.8µM* | 0% | -9% | -3 | 8%
O=C1C2C3C=CC(C3)C2C(=O)N1c1ccc(-c2nc3ccccc3o2)cc1 (stereo not given) | -2% | 6.3µM* | 3% | -15% | -1 | 4%
CC(=O)Nc1ccc(CCNC(=O)c2ccc3ccccc3c2O)cc1 | 2% | 25µM* | 57% | 34% | 5 | nt
O=C(Nc1cccc2cccnc12)c1cccc(S(=O)(=O)N2CCN(c3ccccc3)CC2)c1 | nt | nt | nt | nt | 5 | nt
CCOC(=O)Cc1cc(-c2ccc(OC)cc2)nc2ccc3ccccc3c12 | 5% | 8.9µM* | 90% | -2% | -4 | 18%
CCN(CC)C(=S)SCC(=O)c1ccc(Br)cc1 | 3% | 1% | 0% | 4% | -3 | 11µM*
CCCN1/C(=C2/SC(=S)N(CC)C2=O)C=Cc2ccccc21 | 4% | 0% | ? | 5%[11.4 µM] | -3 | -1%
N[C@H](Cc1c[nH]c2ccccc12)C(=O)O | nt | nt | nt | 21µM* | nt | nt
CC(C)=CC1C=C(C)C(C)C(C)C1/C=N/NC(=O)c1ccccc1 (stereo not given) | nt | nt | nt | nt | -8 | nt
Cc1cc2nc(-c3ccc(SCC(=O)Nc4ccc(S(=O)(=O)NC5CC5)cc4)nc3)[nH]c2cc1C | -4% | 8.9µM* | 1% | -53% | -7 | 0%
